These compounds were tested on gramicidin D channels in DC22:1PC lipid vesicles (bilayer-modifying potency) (assay: initial Tl+ fluorescence quench rate relative to no-drug control (NormRate, gramicidin monomer-dimer shift) (ratio (fold of control)); higher = stronger bilayer-modifying effect (equilibrium shifted toward conducting dimers), active = 1.5 or more). Conditions: 10 µM; lipid concentration 50 µM; temperature: 25 °C.
Experimental: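 Stopped-flow fluorescence quench assay: ANTS-loaded DC22:1PC large unilamellar vesicles doped with gramicidin D (1:2000), 50 µM lipid, equilibrated 10 min with 10 µM drug (0.1% DMSO), mixed with Tl+ quench buffer at 25°C. Initial quench rate (Tl+ influx) was fitted with a modified stretched exponential and normalised to the no-drug control rate (NormRate); duplicates from two independent LUV preparations (triplicates for 7 drugs).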

Compound | initial Tl+ fluorescence quench rate
Cc1nn(C)c(C)c1NS(=O)(=O)c1c(Cl)cc(-c2ccnc(N3CCNCC3)c2)cc1Cl | 1.38 (inactive)
Cc1cccc(C(=O)Nc2ccnc(N(C)C3CCN(CC(C)C)CC3)c2)c1 | 1.12 (inactive)
CC1(C)OB(O)c2ccc(C3=NO[C@@](c4cc(Cl)c(F)c(Cl)c4)(C(F)(F)F)C3)cc21 | 4.11 (active)
CO[C@@H]1CN(c2ccc(C#C[C@@]3(O)CN4CCC3CC4)c(Cc3ccccc3)n2)C[C@H]1O | 1.06 (inactive)
CO/C=C(/C(=O)OC)c1ccccc1Oc1cc(Oc2ccccc2C#N)ncn1 | 1.05 (inactive)
O=C1O[C@@H](CO)CN1c1cc(F)c(C2=CCN(Cc3ccccc3)CC2)c(F)c1 | 1.13 (inactive)
CC(C)(C)[C@@H](O)[C@H](Oc1ccc(-c2ccccc2)cc1)n1cncn1 | 2.39 (active)
O=C1O[C@@H](COc2ccon2)CN1c1cc(F)c(C2=CCN(Cc3ccccc3)CC2)c(F)c1 | 1.31 (inactive)
Cc1cc(C2=NO[C@@](c3cc(Cl)c(F)c(Cl)c3)(C(F)(F)F)C2)ccc1C(=O)NCc1ccc2c(c1)C(C)(C)OB2O | 4.21 (active)
CCc1nn(C)c(C(=O)NCc2ccc(Oc3ccc(C)cc3)cc2)c1Cl | 2.89 (active)
Nc1c2c(nc3sc4c(c13)CCCC4)CCCC2 | 1.07 (inactive)
CO/N=C(\C(=O)OC)c1ccccc1CO/N=C(\C)c1cccc(C(F)(F)F)c1 | 1.36 (inactive)
C[C@@H]1CO[C@](Cn2cncn2)(c2ccc(Oc3ccc(Cl)cc3)cc2Cl)O1 | 2.49 (active)
Cc1nn(Cc2ccccc2)c(Cl)c1C(=O)NC1CCCCCC1 | 1.1 (inactive)

From the supplement of paper PMC9948646
